# Measured values taken from PubChem BioAssay (NCATS).
# Records with an inconclusive call do not appear. Active and inactive are the calls of the source. The call rests on the fitted dose curve; in most records, active means well fitted inhibition curve with a large enough effect; inconclusive means small, poorly fitted or top-dose-only effect; inactive means no such curve, though single readings can be large or run the other way.
# Molecular target: Cytochrome P450 2D6 (Homo sapiens) (UniProt P10635)
# Assay: qHTS Assay for Inhibitors and Substrates of Cytochrome P450 2D6 (AID 891); further: nearly all actives have a fitted effect of over 60% in size
# Settings: recombinant CYP2D6, luciferin-ME EGE luminescence; series mostly up to 11.4 µM
# In short: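 Human CYP2D6 (5 nM) with 30 uM Luciferin-ME EGE (at Km) in 100 mM KPO4, compound preincubated 10 min, then NADPH regeneration system for 60 min at room temperature. Luciferin read by luminescence; normalized to 1.43 uM quinidine.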
# Potency means the concentration at half of the fitted maximal effect.
# Sequence of Cytochrome P450 2D6 (Homo sapiens) (P10635 whole entry, looked up): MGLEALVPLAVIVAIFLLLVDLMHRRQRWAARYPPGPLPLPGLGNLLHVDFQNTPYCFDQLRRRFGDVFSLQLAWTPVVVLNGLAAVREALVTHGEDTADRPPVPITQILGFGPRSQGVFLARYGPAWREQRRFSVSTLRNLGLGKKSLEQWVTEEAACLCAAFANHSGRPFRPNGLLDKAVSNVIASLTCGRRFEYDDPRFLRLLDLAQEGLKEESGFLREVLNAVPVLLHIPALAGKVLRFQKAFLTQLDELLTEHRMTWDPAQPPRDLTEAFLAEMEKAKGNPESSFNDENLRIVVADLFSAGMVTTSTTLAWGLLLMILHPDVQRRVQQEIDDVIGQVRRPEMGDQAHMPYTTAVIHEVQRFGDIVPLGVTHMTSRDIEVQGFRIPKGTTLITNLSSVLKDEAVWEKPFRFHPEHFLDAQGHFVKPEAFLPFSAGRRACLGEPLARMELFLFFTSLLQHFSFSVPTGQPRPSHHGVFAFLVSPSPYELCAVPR
row,Compound,Potency
1,CCN1C(=O)[C@H]2[C@H]3[C@H](O)[C@H](O)C/C(=N/OC[C@@H](C)[C@H](OCc4ccccc4)C(C)C)[C@@H]3CC[C@@H]2C1=O,inactive
2,CC(=O)OC[C@H]1O[C@@H](O/N=C(\C)CCN2CCc3nc(-c4ccccc4)c(-c4ccccc4)cc3C2)[C@H](OC(C)=O)[C@@H](OC(C)=O)[C@H]1OC(C)=O,3.16 µM (active)
3,CC(=O)OC[C@@H]1O[C@H](C/C=N\O[C@@H](C)CN2CCCc3nc(C)c(C)cc32)C=C[C@@H]1OC(C)=O,3.16 µM (active)
4,CC(C)=NO[C@@H](C)CN1CCCCc2nc(C)c(C)cc21,2.51 µM (active)
5,CO/N=C(\C)CCN1CCCCc2nc(C)c(C)cc21,3.98 µM (active)
6,CC(=O)OC[C@H]1O[C@@H](O/N=C(\C)CCN2CCCc3nc(C)c(C)cc32)[C@H](OC(C)=O)[C@@H](OC(C)=O)[C@H]1OC(C)=O,3.16 µM (active)
7,CC(=O)OC[C@H]1O[C@@H](O/N=C(\C)CCN2CCCCc3nc(C)c(C)cc32)[C@H](OC(C)=O)[C@@H](OC(C)=O)[C@H]1OC(C)=O,3.98 µM (active)
8,C[C@@H](c1ccccc1)N1C(=O)[C@H]2[C@H]3[C@H](O)[C@H](O)C/C(=N/OCc4ccccc4)[C@@H]3CC[C@@H]2C1=O,inactive
9,O=C(NCCC[N+]1=CC=N[C@H]1c1ccccc1)N1CCCc2nc(-c3ccc(Br)cc3)ccc21,0.0794 µM (active)
10,COc1ccc(OC2C=CC(C#Cc3ccc(C(C)(C)C)cc3)OC2CO)cc1 (stereo not drawn),inactive
11,CC(=O)OC[C@@H]1O[C@H](C/C=N\O[C@@H](C)CN2CCCCc3nc(C)c(C)cc32)C=C[C@@H]1OC(C)=O,3.16 µM (active)
12,CCc1cc2c(nc1CC)CCN(CC/C(C)=N/O[C@@H](C)CN1CCCc3nc(C)c(C)cc31)C2,3.98 µM (active)
13,CO[C@@H]1COC(=O)[C@@H](C)NC(=O)C/C=C\[C@@H](C)[C@H](NS(=O)(=O)c2ccc(C)cc2)COC(=O)[C@H](C)NC(=O)C/C=C\[C@H]1C,inactive
